Laboratory results published in the supplement of paper PMC10849652.
Of roughly 7,900 targets only a part is listed; those with a hit were picked by preference. About 0.6% of all pairs of compound and target were hits. Values without a mark were called inactive.

Legend:
Experiment in all cases: log2 fold change, soluble protein after heating vs DMSO (PISA); higher = thermal stabilisation; K562 cells, 10 uM, 30 min; active = over 0.2 and 3.5 SD of the protein, either way, in both replicates (recomputed)
saracatinib = compound: CN1CCN(CCOc2cc(OC3CCOCC3)c3c(Nc4c(Cl)ccc5c4OCO5)ncnc3c2)CC1 [saracatinib]
In short: (§1)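 K562 cells at 2×10^6 cells/mL were treated for 30 min with 10 μM compound, and aliquots were heated for 3 min over 48°C-58°C before pooling. Extraction used PBS with 0.5% NP-40 at 4°C, and soluble protein was the supernatant after 21,000xg for 90 min, measured by TMTpro 16plex LC-MS/MS with channel sums equalised. Thermal stability values, relative to control samples and from duplicates, are log2 fold changes.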

sotrastaurin = compound: CN1CCN(c2nc(C3=C(c4c[nH]c5ccccc45)C(=O)NC3=O)c3ccccc3n2)CC1 [sotrastaurin]
In short: as §1

alvocidib = compound: CN1CC[C@H](c2c(O)cc(O)c3c(=O)cc(-c4ccccc4Cl)oc23)[C@H](O)C1 [alvocidib]
In short: as §1

Tubastatin A = compound: CN1CCc2c(c3ccccc3n2Cc2ccc(C(=O)NO)cc2)C1 [Tubastatin A]
In short: as §1

[1] = compound: CNC(=O)C1=CC=CC=C1NC2=NC(=NC=C2Cl)NC3=C(C=C(C=C3)N4CCOCC4)OC
In short: as §1

defactinib = compound: CNC(=O)c1ccc(Nc2ncc(C(F)(F)F)c(NCc3nccnc3N(C)S(C)(=O)=O)n2)cc1 [defactinib]
In short: as §1

rucaparib = compound: CNCc1ccc(-c2[nH]c3cc(F)cc4c3c2CCNC4=O)cc1 [rucaparib]
In short: as §1

[2] = compound: CNc1nc(-c2ccc3c(N)n[nH]c3c2)cc(N2C[C@@H](C(=O)NC3CCCCC3)CC[C@H]2C)n1
In short: as §1

encorafenib = compound: COC(=O)N[C@@H](C)CNc1nccc(-c2cn(C(C)C)nc2-c2cc(Cl)cc(NS(C)(=O)=O)c2F)n1 [encorafenib]
In short: as §1

[3] = compound: COC(=O)[C@H](CCSC)NC(=O)C1=C(C=C(C=C1)NC[C@H](CS)N)C2=CC=CC=C2
In short: as §1

[4] = compound: COC1=CC=C(C=C1)CN2C=CC3=C2C=C(C=C3)C(=O)NO
In short: as §1

filanesib = compound: CON(C)C(=O)N1N=C(c2cc(F)ccc2F)S[C@@]1(CCCN)c1ccccc1 [filanesib]
In short: as §1

zotarolimus = compound: CO[C@H]1C[C@@H]2CC[C@@H](C)[C@@](O)(O2)C(=O)C(=O)N2CCCC[C@H]2C(=O)O[C@H]([C@H](C)C[C@@H]2CC[C@H](n3cnnn3)[C@H](OC)C2)CC(=O)[C@H](C)/C=C(\C)[C@@H](O)[C@@H](OC)C(=O)[C@H](C)C[C@H](C)/C=C/C=C/C=C/1C [zotarolimus]
In short: as §1

idasanutlin = compound: COc1cc(C(=O)O)ccc1NC(=O)[C@@H]1N[C@@H](CC(C)(C)C)[C@](C#N)(c2ccc(Cl)cc2F)[C@H]1c1cccc(Cl)c1F [idasanutlin]
In short: as §1

alisertib = compound: COc1cc(Nc2ncc3c(n2)-c2ccc(Cl)cc2C(c2c(F)cccc2OC)=NC3)ccc1C(=O)O [alisertib]
In short: as §1

[5] = compound: COc1cc2nc(-c3cc(F)ccc3O)nc(N[C@@H]3CNC[C@H]3C(C)(C)O)c2cc1OC
In short: as §1

gefitinib = compound: COc1cc2ncnc(Nc3ccc(F)c(Cl)c3)c2cc1OCCCN1CCOCC1 [gefitinib]
In short: as §1

[6] = compound: COc1cccc2cc(-c3nc([C@H]4CC[C@H](C(=O)O)CC4)n4ncnc(N)c34)[nH]c12
In short: as §1

lapatinib = compound: CS(=O)(=O)CCNCc1ccc(-c2ccc3ncnc(Nc4ccc(OCc5cccc(F)c5)c(Cl)c4)c3c2)o1 [lapatinib]
In short: as §1

pictilisib = compound: CS(=O)(=O)N1CCN(Cc2cc3nc(-c4cccc5[nH]ncc45)nc(N4CCOCC4)c3s2)CC1 [pictilisib]
In short: as §1

UniProt Q9BSF4, sequence (Q9BSF4 whole entry, looked up): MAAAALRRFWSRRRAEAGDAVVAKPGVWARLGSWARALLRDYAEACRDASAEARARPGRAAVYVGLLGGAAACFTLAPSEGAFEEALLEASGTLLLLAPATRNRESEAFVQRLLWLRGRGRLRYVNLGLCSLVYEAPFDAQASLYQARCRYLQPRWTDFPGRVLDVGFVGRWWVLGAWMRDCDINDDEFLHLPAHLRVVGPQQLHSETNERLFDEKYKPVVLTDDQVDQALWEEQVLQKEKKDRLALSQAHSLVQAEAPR
UniProt P04183, sequence (P04183 whole entry, looked up): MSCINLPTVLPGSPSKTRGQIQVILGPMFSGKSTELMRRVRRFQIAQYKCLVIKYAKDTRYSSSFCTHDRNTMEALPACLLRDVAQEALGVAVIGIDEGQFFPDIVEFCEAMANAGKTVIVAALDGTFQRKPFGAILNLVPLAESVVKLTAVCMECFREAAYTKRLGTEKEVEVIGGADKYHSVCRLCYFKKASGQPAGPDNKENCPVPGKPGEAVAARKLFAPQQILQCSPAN
UniProt Q86VD7, sequence (Q86VD7 whole entry, looked up): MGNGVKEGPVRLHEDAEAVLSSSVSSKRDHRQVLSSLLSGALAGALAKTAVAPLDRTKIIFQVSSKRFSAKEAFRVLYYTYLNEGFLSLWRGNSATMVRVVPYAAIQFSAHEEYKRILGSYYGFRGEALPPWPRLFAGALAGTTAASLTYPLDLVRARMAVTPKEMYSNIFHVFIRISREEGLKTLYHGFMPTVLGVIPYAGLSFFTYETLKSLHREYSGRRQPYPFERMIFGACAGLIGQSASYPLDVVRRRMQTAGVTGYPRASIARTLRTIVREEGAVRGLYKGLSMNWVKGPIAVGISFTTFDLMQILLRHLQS
UniProt Q15833, sequence (Q15833 whole entry, looked up): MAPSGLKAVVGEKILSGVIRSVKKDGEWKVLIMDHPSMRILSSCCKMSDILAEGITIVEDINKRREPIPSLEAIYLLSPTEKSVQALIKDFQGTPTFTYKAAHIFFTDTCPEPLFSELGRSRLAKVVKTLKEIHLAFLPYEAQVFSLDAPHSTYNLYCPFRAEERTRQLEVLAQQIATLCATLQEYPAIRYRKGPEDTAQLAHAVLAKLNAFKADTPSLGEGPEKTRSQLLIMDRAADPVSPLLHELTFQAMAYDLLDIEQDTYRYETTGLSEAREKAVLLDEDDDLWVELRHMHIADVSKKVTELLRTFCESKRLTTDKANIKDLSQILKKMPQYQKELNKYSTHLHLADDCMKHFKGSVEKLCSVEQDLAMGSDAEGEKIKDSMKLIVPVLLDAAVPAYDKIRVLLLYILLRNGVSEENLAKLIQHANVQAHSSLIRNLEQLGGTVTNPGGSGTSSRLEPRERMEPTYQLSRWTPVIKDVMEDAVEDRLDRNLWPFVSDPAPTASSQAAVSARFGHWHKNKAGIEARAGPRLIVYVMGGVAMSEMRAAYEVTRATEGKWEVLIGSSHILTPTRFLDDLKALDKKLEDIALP
UniProt Q13573, sequence (Q13573 whole entry, looked up): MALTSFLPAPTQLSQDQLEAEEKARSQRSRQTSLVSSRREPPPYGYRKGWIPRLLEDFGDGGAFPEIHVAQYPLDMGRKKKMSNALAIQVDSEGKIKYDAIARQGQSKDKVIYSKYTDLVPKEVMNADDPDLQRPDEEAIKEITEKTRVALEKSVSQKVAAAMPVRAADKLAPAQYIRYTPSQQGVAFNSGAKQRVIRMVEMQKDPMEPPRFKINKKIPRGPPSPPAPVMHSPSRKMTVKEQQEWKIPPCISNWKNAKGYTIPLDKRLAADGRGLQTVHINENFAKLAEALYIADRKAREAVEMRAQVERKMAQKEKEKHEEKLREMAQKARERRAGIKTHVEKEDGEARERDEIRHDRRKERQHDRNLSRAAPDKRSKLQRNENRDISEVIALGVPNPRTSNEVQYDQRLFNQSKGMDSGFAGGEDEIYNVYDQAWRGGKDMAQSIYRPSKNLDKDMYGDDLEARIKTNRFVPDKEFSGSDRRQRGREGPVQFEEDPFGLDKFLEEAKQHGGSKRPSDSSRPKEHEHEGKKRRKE
UniProt Q9UMY4, sequence (Q9UMY4 whole entry, looked up): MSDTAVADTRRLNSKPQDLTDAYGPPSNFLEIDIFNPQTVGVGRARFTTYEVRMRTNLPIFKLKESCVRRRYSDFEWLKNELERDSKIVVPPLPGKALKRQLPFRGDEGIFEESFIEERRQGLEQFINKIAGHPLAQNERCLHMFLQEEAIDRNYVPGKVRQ
UniProt Q9UBP0, sequence (Q9UBP0 whole entry, looked up): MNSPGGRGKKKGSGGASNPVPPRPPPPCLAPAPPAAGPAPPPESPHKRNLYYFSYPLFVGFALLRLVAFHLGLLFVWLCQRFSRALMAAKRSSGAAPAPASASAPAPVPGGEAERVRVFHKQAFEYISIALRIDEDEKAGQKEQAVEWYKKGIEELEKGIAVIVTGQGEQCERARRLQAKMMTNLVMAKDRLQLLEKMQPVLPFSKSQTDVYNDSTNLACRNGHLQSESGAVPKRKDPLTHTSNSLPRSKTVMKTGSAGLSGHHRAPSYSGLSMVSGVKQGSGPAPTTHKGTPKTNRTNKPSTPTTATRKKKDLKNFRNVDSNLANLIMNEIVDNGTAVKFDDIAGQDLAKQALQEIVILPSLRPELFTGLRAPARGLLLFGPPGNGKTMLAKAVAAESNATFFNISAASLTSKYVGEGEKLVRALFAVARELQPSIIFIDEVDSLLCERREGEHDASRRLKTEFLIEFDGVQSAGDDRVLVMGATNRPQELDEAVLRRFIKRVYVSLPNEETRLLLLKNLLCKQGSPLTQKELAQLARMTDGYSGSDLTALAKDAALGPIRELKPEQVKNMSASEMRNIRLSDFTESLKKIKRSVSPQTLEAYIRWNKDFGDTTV
UniProt P15907, sequence (P15907 whole entry, looked up): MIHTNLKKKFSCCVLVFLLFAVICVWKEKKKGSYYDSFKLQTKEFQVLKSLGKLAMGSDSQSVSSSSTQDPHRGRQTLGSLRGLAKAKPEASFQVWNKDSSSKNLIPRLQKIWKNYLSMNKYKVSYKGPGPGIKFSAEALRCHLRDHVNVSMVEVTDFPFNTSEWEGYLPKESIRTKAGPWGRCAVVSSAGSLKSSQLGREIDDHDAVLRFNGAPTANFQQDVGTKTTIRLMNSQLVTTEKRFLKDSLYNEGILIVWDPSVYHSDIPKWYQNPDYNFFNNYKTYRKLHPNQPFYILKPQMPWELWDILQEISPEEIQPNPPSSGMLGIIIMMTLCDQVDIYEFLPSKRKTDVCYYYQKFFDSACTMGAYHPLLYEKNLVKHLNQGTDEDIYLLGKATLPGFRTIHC
UniProt P40763, sequence (P40763 whole entry, looked up): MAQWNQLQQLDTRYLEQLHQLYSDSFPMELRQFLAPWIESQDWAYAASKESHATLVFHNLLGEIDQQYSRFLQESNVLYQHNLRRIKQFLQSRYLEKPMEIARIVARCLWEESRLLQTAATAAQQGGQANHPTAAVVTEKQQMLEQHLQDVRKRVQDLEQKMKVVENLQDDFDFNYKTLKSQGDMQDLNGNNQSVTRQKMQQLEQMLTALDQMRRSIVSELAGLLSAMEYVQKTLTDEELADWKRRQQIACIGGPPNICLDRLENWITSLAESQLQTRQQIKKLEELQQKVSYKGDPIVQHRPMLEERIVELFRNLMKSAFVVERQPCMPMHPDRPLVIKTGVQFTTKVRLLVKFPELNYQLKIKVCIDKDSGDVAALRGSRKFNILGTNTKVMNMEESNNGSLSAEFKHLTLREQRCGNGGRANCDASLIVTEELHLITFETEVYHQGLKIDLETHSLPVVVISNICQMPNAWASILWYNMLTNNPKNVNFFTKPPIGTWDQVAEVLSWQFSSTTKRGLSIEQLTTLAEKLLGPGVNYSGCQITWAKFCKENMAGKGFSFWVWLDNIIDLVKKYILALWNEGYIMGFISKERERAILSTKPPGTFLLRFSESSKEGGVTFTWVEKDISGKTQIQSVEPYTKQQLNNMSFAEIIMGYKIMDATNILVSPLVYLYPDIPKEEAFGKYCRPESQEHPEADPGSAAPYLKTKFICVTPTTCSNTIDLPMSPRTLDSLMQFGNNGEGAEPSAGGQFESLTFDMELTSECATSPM
UniProt O75494, sequence (O75494 whole entry, looked up): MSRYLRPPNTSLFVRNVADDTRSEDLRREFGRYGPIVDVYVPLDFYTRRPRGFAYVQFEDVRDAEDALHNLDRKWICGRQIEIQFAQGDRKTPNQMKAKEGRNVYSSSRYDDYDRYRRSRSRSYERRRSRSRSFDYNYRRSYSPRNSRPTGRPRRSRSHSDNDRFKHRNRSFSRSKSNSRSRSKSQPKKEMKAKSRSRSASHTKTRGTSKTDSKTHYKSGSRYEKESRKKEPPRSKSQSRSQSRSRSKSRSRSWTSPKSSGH

Target | log2 fold change (saracatinib) | log2 fold change (sotrastaurin) | log2 fold change (alvocidib) | log2 fold change (Tubastatin A) | log2 fold change [1] | log2 fold change (defactinib) | log2 fold change (rucaparib) | log2 fold change [2] | log2 fold change (encorafenib) | log2 fold change [3] | log2 fold change [4] | log2 fold change (filanesib) | log2 fold change (zotarolimus) | log2 fold change (idasanutlin) | log2 fold change (alisertib) | log2 fold change [5] | log2 fold change (gefitinib) | log2 fold change [6] | log2 fold change (lapatinib) | log2 fold change (pictilisib)
TK1 (UniProt P04183) | 0.067 | 0.036 | -0.028 | 0.034 | -0.013 | -0.021 | -0.015 | -0.003 | -0.005 | 0.024 | -0.012 | -0.258 (active) | -0.023 | -0.011 | -0.034 | 0.021 | -0.018 | 0.073 | -0.009 | 0.045
STAT3 (UniProt P40763) | 0.025 | -0.144 | -0.112 | 0.05 | 0.029 | -0.124 | -0.062 | -0.017 | 0.077 | -0.012 | 0.063 | -0.031 | 0.086 | -0.003 | 0.013 | 0.023 | 0 | -0.039 | 0.004 | 0.051
ST6GAL1 (UniProt P15907) | -0.001 | 0.018 | 0.006 | 0.026 | 0.159 | -0.03 | 0.004 | 0.05 | 0.037 | -0.08 | 0.013 | 0.224 (active) | 0.051 | 0.066 | -0.085 | 0.046 | 0.095 | -0.003 | 0.116 | 0.063
SLC25A42 (UniProt Q86VD7) | 0.105 | 0.023 | 0 | -0.032 | 0.005 | 0.101 | 0.021 | 0.035 | -0.067 | 0.083 | 0.241 (active) | -0.011 | 0.058 | 0.047 | 0.012 | -0.029 | 0.063 | 0.043 | 0.084 | -0.003
TIMM29 (UniProt Q9BSF4) | 0.054 | 0.051 | -0.068 | 0.003 | -0.03 | 0.1 | -0.008 | 0.002 | -0.098 | 0.13 | -0.141 | 0.041 | -0.058 | -0.096 | 0.01 | 0.021 | 0.039 | 0.073 | 0.014 | 0.051
STXBP2 isoform 3 (UniProt Q15833) | -0.138 | -0.242 | -0.113 | 0.085 | -0.091 | -0.133 | 0.157 | 0.142 | 0.176 | -0.203 | 0.021 | 0.001 | -0.043 | 0.043 | -0.034 | 0.045 | 0.043 | -0.066 | 0.007 | -0.091
SPTBN4 (UniProt Q9H254) | -0.056 | 0.009 | 0.095 | -0.005 | -0.284 | 0.039 | 0.059 | -0.035 | -0.076 | -0.002 | -0.036 | -0.068 | 0.014 | -0.237 | -0.116 | -0.202 | -0.047 | 0.158 | 0.041 | 0.175
TELO2 (UniProt Q9Y4R8) | -0.05 | -0.211 | -0.015 | -0.004 | 0.03 | -0.019 | 0.2 | 0.145 | 0.049 | -0.057 | -0.026 | 0.113 | 0.098 | -0.103 | -0.16 | -0.122 | 0.004 | -0.125 | 0.007 | -0.023
SPAST (UniProt Q9UBP0) | -0.016 | -0.015 | -0.203 | 0.003 | -0.01 | -0.056 | 0.073 | 0.115 | 0.038 | -0.037 | 0.03 | -0.028 | -0.006 | -0.038 | -0.1 | 0.096 | -0.019 | -0.042 | -0.019 | -0.041
SNX12 isoform 1 (UniProt Q9UMY4) | 0.035 | 0.07 | 0 | 0.013 | 0.059 | -0.025 | -0.025 | -0.028 | 0.15 | -0.037 | -0.029 | -0.027 | -0.007 | 0.039 | 0.005 | -0.008 | 0.035 | 0.09 | -0.006 | -0.002
SNW1 (UniProt Q13573) | 0.01 | 0.003 | 0.128 | -0.033 | 0.038 | 0.131 | 0.042 | -0.082 | -0.005 | -0.005 | 0.014 | 0.039 | -0.068 | 0.034 | -0.08 | 0.073 | -0.068 | 0 | 0.011 | -0.035
SRSF10 (UniProt O75494) | -0.002 | 0.041 | 0.338 | -0.009 | -0.053 | 0.233 | 0.314 | 0.068 | 0.133 | 0.14 | -0.102 | 0.424 | -0.157 | 0.388 | -0.099 | -0.169 | -0.009 | -0.056 | 0.101 | -0.042
